Assay results published in PubChem BioAssay AID1159580 (chemical genetic matrix, 2015).
“And” between values parts separate entries of the source, which are not always exact repeats. Identical values can stand only once. Out of some 5,500 compounds screened, about 2,000 (36%) were called active. Inconclusive results (about 18%) are left out. Rule as the data show it: active = normalized growth mostly below about 0.91 (no sharp cut-off); inconclusive = no clear call, values can overlap the other calls; inactive = mostly above about 0.92. The list shows a part of the results.

Assay: chemical genetic growth profiling, strain panel (AID 1159580);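 also: tested at 20 µM; growth read once vehicle control cultures reached saturation at 30 °C; 1 = growth at the plate median or of vehicle wells; lower values mean less growth of the strain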
Settings: S. cerevisiae deletion strains, growth OD

Measured: normalized growth

N[C@@H](Cc1ccc(O)c(O)c1)C(=O)O
inactive: locus YAL013W, strain DEP1, stronger effect = lower value 0.999 | locus YAL021C, strain ccr4, stronger effect = lower value 1 | locus YAL026C, strain drs2, stronger effect = lower value 0.989 | locus YAL030W, strain snc1, stronger effect = lower value 1 | locus YBL061C, strain skt5, stronger effect = lower value 1.01 | locus YBR009C, strain hhf1, stronger effect = lower value 0.982 | locus YBR021W, strain FUR4, stronger effect = lower value 1.14 | locus YBR023C, strain chs3, stronger effect = lower value 1 | locus YBR171W, strain sec66, stronger effect = lower value 0.997 | locus YBR229C, strain ROT2, stronger effect = lower value 1.01 | locus YBR231C, strain swc5, stronger effect = lower value 1 | locus YBR279W, strain paf1, stronger effect = lower value 1 | locus YCL011C, strain gbp2, stronger effect = lower value 1 | locus YCL016C, strain dcc1, stronger effect = lower value 0.997 | locus YCL029C, strain bik1, stronger effect = lower value 0.998 | locus YCL061C, strain MRC1, stronger effect = lower value 0.998 | locus YCL069W, strain vba3, stronger effect = lower value 1 | locus YCR088W, strain abp1, stronger effect = lower value 0.999 | locus YDL005C, strain med2, stronger effect = lower value 0.994 | locus YDL035C, strain GPR1, stronger effect = lower value 0.976 | locus YDL040C, strain nat1, stronger effect = lower value 0.998 | locus YDL074C, strain BRE1, stronger effect = lower value 0.969 | locus YDL101C, strain DUN1, stronger effect = lower value 0.993 | locus YDL134C, strain PPH21, stronger effect = lower value 0.997 | locus YDL185W, strain tfp1, stronger effect = lower value 0.955 | locus YDL192W, strain arf1, stronger effect = lower value 0.991 | locus YDR001C, strain nth1, stronger effect = lower value 1 | locus YDR069C, strain doa4, stronger effect = lower value 1 | locus YDR101C, strain arx1, stronger effect = lower value 1 | locus YDR137W, strain rgp1, stronger effect = lower value 1.01 | locus YDR150W, strain NUM1, stronger effect = lower value 0.947 | locus YDR159W, strain sac3, stronger effect = lower value 0.995 | locus YDR162C, strain NBP2, stronger effect = lower value 0.968 | locus YDR195W, strain ref2 0.962 | locus YDR297W, strain sur2, stronger effect = lower value 1.01 | locus YDR318W, strain mcm21, stronger effect = lower value 0.987 | locus YDR334W, strain swr1, stronger effect = lower value 1 | locus YDR335W, strain msn5, stronger effect = lower value 0.997 | locus YDR388W, stronger effect = lower value 1.01 | locus YDR392W, strain spt3, stronger effect = lower value 0.885 | locus YDR502C, strain sam2, stronger effect = lower value 0.999 | locus YEL003W, strain gim4, stronger effect = lower value 0.999 | locus YEL037C, strain rad23, stronger effect = lower value 1 | locus YEL061C, strain CIN8 (second series), stronger effect = lower value 0.999 | locus YEL061C, strain CIN8, stronger effect = lower value 0.998 | locus YER015W, strain faa2, stronger effect = lower value 1.01 | locus YER016W, strain bim1, stronger effect = lower value 0.995 | locus YER110C, stronger effect = lower value 0.993 | locus YER111C, strain swi4, stronger effect = lower value 0.995 | locus YER155C, strain BEM2 (second series), stronger effect = lower value 0.988 | locus YER155C, strain BEM2, stronger effect = lower value 1.02 | locus YER167W, strain BCK2, stronger effect = lower value 0.989 | locus YFR010W, strain ubp6, stronger effect = lower value 0.999 | locus YGL078C, strain dbp3, stronger effect = lower value 0.986 | locus YGL086W, strain mad1, stronger effect = lower value 0.98 | locus YGL167C, strain pmr1, stronger effect = lower value 0.994 | locus YGL173C, strain kem1, stronger effect = lower value 1 | locus YGL227W, strain vid30, stronger effect = lower value 0.986 | locus YGL240W, strain doc1, stronger effect = lower value 0.986 | locus YGL248W, strain PDE1, stronger effect = lower value 0.989 | locus YGL253W, strain hxk2, stronger effect = lower value 1 | locus YGR078C, strain PAC10, stronger effect = lower value 0.932 | locus YGR135W, strain pre9, stronger effect = lower value 0.996 | locus YGR229C, strain SMI1, stronger effect = lower value 0.928 | locus YGR252W, strain gcn5, stronger effect = lower value 1.03 | locus YHR013C, strain ard1, stronger effect = lower value 0.943 | locus YHR027C, strain rpn1, stronger effect = lower value 1.01 | locus YHR030C, strain SLT2, stronger effect = lower value 0.997 and 0.962 | locus YHR079C, strain IRE1 (second series), stronger effect = lower value 0.995 | locus YHR079C, strain IRE1, stronger effect = lower value 0.951 | locus YHR094C, strain hxt1, stronger effect = lower value 0.988 | locus YHR129C, strain ARP1, stronger effect = lower value 0.991 | locus YHR142W, strain chs7, stronger effect = lower value 1.01 | locus YHR200W, strain rpn10, stronger effect = lower value 0.992 | locus YIL066C, strain RNR3, stronger effect = lower value 0.928 | locus YIL073C, strain SPO22, stronger effect = lower value 0.866 | locus YIL125W, strain kgd1, stronger effect = lower value 0.984 | locus YIR030C, strain dcg1, stronger effect = lower value 1 | locus YJL092W, strain hpr5, stronger effect = lower value 0.991 | locus YJL095W, strain BCK1 (second series), stronger effect = lower value 1 | locus YJL095W, strain BCK1, stronger effect = lower value 1.01 and 0.968 | locus YJL115W, strain asf1, stronger effect = lower value 1 | locus YJL129C, strain trk1, stronger effect = lower value 1 | locus YJL134W, strain LCB3, stronger effect = lower value 0.99 | locus YJL154C, strain vps35, stronger effect = lower value 1 | locus YJL164C, strain tpk1, stronger effect = lower value 1 | locus YJL166W, strain qcr8, stronger effect = lower value 0.997 | locus YJL168C, strain set2, stronger effect = lower value 1.01 | locus YJL187C, strain SWE1 (second series), stronger effect = lower value 0.984 | locus YJL187C, strain SWE1, stronger effect = lower value 1 | locus YJR043C, strain POL32, stronger effect = lower value 0.996 | locus YJR066W, strain TOR1, stronger effect = lower value 0.928
